# PGC1a acetyl inh: inhibitors of PGC1a acetylation signal, primary screen, cell-based, U2OS, AlphaScreen, inhibitor mode. inhibition, % at 15.6 µM. AID 651687, 2012. 350,000 tested, 0.17% active. AlphaScreen anti-acetyl-lysine; with virally co-expressed GCN5 acetyltransferase;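 active = every replicate shows inhibition of at least 40%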;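 note: 0% = neutral control wells and 100% = positive control wells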
# GSIS activator: GLuc luminescence reporter in INS-1E cells, primary screen for activators of glucose-dependent secretion of insulin | activation, % at 16.6 µM | AID 743287, 2014 | INS-1E GLuc reporter insulin secretion, 2-3 h | 370,000 tested, 0.61% active;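 active = lowest replicate activation of at least 40%, so every replicate reaches that level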;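 note: 0% = median of neutral control wells and 100% = median of IBMX positive control wells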
# DENV2 CPE rescue: inhibitors of DENV2 cytopathic effect, primary screen, cell-based, plate reader, single concentration. DENV2-infected cells, cytopathic effect rescue. CPE inhibition, % at 9.99 µM. 350,000 tested, 1.7% active. AID 651640, 2012; in the data active = CPE inhibition above about 20%, passing the limit was not always enough; tested in BHK-21 cells;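 note: 0% = median of neutral control wells and 100% = median of positive control wells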
# CaV13 FRET inh: Primary screen for inhibitors of IQ motif and Ca2+-dependent inactivation inhibitor domain binding in CACNA1D, Förster resonance energy transfer in living cells, …. HEK cells, CFP/YFP FRET ICDI-IQ, plate reader, 10 min; percent FRET-ratio fall versus neutral wells. inhibition, % at 12.3 µM. 340,000 tested, 0.098% active;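 active = mean replicate inhibition of at least 30% and at least 1% of replicates passing that level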;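 note: 0% = median of the neutral control wells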
# Ecoli rRNA inh: reduced GFP signal of wild-type E. coli, primary screen, bacterial rRNA inhibitor project, GFP/RFP fluorescence, OD600, single point | GFP signal change (wild-type ribosome), % (no concentration beside the values) | 350,000 tested, 1.6% active | E. coli WT GFP vs humanized-ribosome RFP mutants, 24 h; active compounds read low; DMSO median 0, no signal -100;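 active = significant combined selectivity score with lowered wild-type GFP, culture density cut under 30%, mutant RFP and density less affected; inactive = any of these conditions unmet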
# ERAP1 inh: human ERAP1 aminopeptidase inhibitors, primary screen, biochemical, single point, plate reader; 340,000 tested, 0.15% active; Endoplasmic reticulum aminopeptidase 1 (Homo sapiens), Q9NZ08; AID 652197, 2013; inhibition, % at 10.7 µM; recombinant ERAP1, Leu-AMC fluorescence, 60 min;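 active = mean replicate inhibition of at least 30%, or all replicates individually reaching that 30% level; inactive = mean below 30% and not every replicate reaching it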;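 note: 0% = neutral control wells and 100% = L-leucinethiol positive control wells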
# Numbers without * were called inactive; · = not tested or not shown. Rows were chosen to be rich in hits. Some 3.2% of all compounds tested hit in one or more screens of this group.
SMILES,PGC1a acetyl inh,GSIS activator,DENV2 CPE rescue,CaV13 FRET inh,Ecoli rRNA inh,ERAP1 inh
CN1C(=O)c2cc(NC(=O)c3ccc4c(c3)OCO4)ccc2OC[C@H]2O[C@@H](CC(=O)O)CC[C@H]21,5,7,69*,·,-2,0
CC(C)COc1ccc(Br)cc1CNC(C)(C)C,·,51*,-1,-6,12,0
O=C(Nc1cc(F)cc(F)c1)c1sc(Cl)nc1-c1ccccc1,-6,20,68*,-5,0,1
CCOc1ccccc1NC(=O)NNS(=O)(=O)c1cc(C)ccc1C,0,-11,-3,·,-21,1
COc1ccc(C(=O)CSc2nnc(CNC(=O)c3ccccc3)o2)cc1,-4,-8,4,-6,-5,5
COC(=O)c1cc2ccccc2c([N+](=O)[O-])c1O,-2,55*,11,-5,-11,1
CC/C(O)=C1\C(=O)CC(c2ccccc2)CC1=NCCC(=O)O (stereo not given),·,12,2,-3,22,-1
O=C(O)c1c(-n2cccc2)sc2c1CCCC2,·,2,-2,2,-44*,-2
CO[C@H]1CN(C)C(=O)c2cc(NC(=O)C3CCCC3)ccc2OC[C@H](C)N(C(=O)CC2CC2)C[C@H]1C,6,3,0,·,1,1
CC=Cc1ccc2n(c1=O)C[C@H]1[C@H](CO)[C@@H](C(=O)NCCC)N(Cc3ccccn3)[C@@H]21 (mixture of isomers),-9,13,-3,·,5,-2
CCCN(C)C[C@@H]1OCCCC[C@@H](C)Oc2ccc(NC(=O)Nc3ccc(C(F)(F)F)cc3)cc2C(=O)N([C@H](C)CO)C[C@@H]1C,14,8,28*,·,1,-6
C[C@H]1CN([C@@H](C)CO)C(=O)c2ccccc2-c2ccccc2CO[C@@H]1CN(C)C(=O)Nc1cccc(Cl)c1Cl,·,4,·,·,2,·
CC(C)Cn1c(N)c(C(=O)COC(=O)c2cccc(Cl)c2)c(=O)n(C)c1=O,-18,-26,2,-7,-28*,-2
C[C@@H]1CN([C@@H](C)CO)C(=O)Cc2cc(NC(=O)Nc3ccccc3)ccc2O[C@@H]1CN(C)C(=O)Nc1ccc(C(F)(F)F)cc1,-7,-12,-16,·,0,·
C[C@@H]1CCCCO[C@H](CN(C)C(=O)Nc2ccc3c(c2)OCO3)[C@H](C)CN([C@H](C)CO)C(=O)c2cc(NC(=O)NC3CCCCC3)ccc2O1,-16,7,41*,·,1,·
CCN1CCN(CCC(=O)Nc2ccc(Br)c(C)c2)CC1,12,-12,23*,-2,15,1
COc1ccc(NC(=O)Nc2ccc3c(c2)[C@H]2C[C@H](CC(=O)O)O[C@H](CO)[C@H]2O3)cc1,5,0,7,·,7,-2
COC(=O)C1=C(C)N(Cc2cccc(C(F)(F)F)c2)C(=NCc2ccc(C(F)(F)F)cc2)NC1c1ccc(C(F)(F)F)cc1 (stereo not given),·,815*,-6,·,-26,1
CCCNC(=O)[C@@]1(C)c2ccccc2C(=O)N(Cc2ccc(OC(F)(F)F)cc2)[C@H]1c1ccc(CO)cc1,-14,·,20*,·,·,-2
COc1ccc2c3c(n(C)c2c1)[C@@H](CO)N(C(=O)c1cccnc1)CC31CCN(S(=O)(=O)c2ccccc2)CC1,3,3,39*,·,-2,·
O=S(=O)(c1cnc(Cl)c(Br)c1)N1CCc2ccccc21,39,3,-8,-4,-1,0
CNC(=O)CSc1nc2cccnc2n1-c1ccc(F)cc1,-12,78*,2,-4,10,-1
